Assay [1] deals with Death-associated protein kinase 1 (Homo sapiens) (UniProt P53355). Conditions: at 10 µM.
For assay [2], the target named is Death-associated protein kinase 2 (Homo sapiens) (UniProt Q9UIK4). Conditions: at 1 µM.
The target is the same in assay [3]. The following applies: at 10 µM.
Assay [4] deals with T1, Serine/threonine-protein kinase DCLK2 (Homo sapiens) (UniProt Q8N568).
T1 sequence (whole entry): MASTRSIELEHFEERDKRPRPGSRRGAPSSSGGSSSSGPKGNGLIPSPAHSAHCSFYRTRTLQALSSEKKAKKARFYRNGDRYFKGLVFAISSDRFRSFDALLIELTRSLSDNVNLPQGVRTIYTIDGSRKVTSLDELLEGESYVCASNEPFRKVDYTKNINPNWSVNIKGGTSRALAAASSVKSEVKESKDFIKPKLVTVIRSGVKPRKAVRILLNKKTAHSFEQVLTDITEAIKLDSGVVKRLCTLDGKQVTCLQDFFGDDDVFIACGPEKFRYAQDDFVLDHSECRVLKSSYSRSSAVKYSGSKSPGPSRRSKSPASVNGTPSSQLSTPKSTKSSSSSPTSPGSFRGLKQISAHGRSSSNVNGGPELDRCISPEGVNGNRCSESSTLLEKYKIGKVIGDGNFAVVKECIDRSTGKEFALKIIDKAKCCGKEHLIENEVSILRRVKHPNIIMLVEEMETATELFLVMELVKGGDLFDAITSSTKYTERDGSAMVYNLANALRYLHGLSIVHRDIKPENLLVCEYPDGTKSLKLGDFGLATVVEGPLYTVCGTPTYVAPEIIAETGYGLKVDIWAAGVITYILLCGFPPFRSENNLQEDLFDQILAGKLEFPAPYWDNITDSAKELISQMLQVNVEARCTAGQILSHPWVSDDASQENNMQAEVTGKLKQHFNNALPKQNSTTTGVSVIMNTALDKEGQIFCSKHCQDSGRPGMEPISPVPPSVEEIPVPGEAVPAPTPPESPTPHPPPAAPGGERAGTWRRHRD
Conditions: at 1 µM.

Assay [5] deals with T1, Serine/threonine-protein kinase DCLK2 (Homo sapiens). The following applies: at 10 µM.
Assay [6] deals with T2, Discoidin domain-containing receptor 2 (Homo sapiens) (UniProt Q16832).
T2 sequence (whole entry): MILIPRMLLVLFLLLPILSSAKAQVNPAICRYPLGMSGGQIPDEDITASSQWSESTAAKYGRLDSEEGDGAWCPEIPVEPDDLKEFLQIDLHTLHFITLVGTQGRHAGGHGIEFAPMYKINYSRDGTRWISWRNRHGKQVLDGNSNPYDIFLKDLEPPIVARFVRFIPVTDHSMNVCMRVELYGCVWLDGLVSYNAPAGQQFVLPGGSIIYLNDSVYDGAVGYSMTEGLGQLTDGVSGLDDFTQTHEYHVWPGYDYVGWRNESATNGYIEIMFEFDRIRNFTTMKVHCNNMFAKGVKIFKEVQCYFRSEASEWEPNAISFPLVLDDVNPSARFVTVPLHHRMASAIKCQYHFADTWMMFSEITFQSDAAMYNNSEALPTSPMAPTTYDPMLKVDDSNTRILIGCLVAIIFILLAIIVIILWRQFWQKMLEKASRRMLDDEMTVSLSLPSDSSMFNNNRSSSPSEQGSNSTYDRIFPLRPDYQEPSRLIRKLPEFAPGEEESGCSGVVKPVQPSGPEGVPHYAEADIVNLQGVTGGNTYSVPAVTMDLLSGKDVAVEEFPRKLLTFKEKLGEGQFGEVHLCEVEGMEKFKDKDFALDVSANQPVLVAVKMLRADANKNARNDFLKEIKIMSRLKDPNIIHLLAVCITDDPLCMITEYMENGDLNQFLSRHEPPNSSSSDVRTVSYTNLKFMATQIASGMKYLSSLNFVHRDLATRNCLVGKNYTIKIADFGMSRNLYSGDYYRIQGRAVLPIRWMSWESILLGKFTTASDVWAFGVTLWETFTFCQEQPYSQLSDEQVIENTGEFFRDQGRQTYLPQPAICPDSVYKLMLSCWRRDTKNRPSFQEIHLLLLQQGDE
The following applies: at 1 µM.

The target of assay [7] is T2, Discoidin domain-containing receptor 2 (Homo sapiens). The following applies: at 10 µM.
In assay [8] the target is T3, Myotonin-protein kinase (Homo sapiens) (UniProt Q09013).
T3 sequence (whole entry): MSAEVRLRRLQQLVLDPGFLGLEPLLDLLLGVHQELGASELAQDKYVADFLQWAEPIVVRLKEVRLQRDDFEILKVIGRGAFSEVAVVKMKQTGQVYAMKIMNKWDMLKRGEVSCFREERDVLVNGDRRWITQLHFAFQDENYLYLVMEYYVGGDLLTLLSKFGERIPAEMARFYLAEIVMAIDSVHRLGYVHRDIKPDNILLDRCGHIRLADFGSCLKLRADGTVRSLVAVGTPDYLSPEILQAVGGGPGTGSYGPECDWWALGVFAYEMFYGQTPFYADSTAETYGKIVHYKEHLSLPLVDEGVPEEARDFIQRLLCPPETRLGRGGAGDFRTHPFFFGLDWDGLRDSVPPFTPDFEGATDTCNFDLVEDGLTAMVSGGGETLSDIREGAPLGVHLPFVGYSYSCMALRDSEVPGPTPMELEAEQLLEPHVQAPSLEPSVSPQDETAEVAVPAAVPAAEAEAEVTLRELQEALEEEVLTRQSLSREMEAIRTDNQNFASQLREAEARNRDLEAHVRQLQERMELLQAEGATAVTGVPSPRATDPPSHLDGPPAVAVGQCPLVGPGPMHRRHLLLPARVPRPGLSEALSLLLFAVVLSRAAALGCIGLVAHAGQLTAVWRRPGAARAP
Conditions: at 1 µM.

The target of assay [9] is T3, Myotonin-protein kinase (Homo sapiens). Conditions: at 10 µM.
Assay [10] addresses T4, Serine/threonine-protein kinase 17A (Homo sapiens) (UniProt Q9UEE5).
T4 sequence (whole entry): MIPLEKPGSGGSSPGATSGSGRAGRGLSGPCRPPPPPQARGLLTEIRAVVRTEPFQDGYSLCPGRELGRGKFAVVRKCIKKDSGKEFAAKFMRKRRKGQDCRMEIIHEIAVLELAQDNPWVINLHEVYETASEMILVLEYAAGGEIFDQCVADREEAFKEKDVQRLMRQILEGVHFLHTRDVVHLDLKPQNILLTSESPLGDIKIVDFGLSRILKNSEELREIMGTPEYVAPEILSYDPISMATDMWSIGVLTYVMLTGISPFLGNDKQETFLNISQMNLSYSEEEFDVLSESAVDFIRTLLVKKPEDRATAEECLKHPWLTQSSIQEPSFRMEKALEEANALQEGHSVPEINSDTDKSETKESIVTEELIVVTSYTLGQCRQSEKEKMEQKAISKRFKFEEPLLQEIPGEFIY
The following applies: at 1 µM.

For assay [11], the target named is T4, Serine/threonine-protein kinase 17A (Homo sapiens). The following applies: at 10 µM.
Assay [12] deals with T5, Dual specificity tyrosine-phosphorylation-regulated kinase 2 (Homo sapiens) (UniProt Q92630).
T5 sequence (whole entry): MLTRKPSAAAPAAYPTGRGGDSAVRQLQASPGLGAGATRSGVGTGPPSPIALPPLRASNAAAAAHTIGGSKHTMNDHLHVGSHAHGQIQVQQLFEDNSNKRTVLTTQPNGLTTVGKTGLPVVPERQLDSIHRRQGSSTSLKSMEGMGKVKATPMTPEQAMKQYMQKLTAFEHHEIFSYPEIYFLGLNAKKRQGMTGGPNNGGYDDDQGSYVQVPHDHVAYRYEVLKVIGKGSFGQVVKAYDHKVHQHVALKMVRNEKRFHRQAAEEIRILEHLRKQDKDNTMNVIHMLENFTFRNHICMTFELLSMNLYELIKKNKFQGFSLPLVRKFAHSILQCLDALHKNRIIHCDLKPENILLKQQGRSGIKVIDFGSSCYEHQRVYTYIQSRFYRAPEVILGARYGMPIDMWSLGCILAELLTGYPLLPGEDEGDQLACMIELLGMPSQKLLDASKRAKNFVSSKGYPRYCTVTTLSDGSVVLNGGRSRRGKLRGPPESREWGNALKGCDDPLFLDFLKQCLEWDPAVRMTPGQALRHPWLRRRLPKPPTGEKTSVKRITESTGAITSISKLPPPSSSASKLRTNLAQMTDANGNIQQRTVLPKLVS
Conditions: at 1 µM.

In assay [13] the target is T5, Dual specificity tyrosine-phosphorylation-regulated kinase 2 (Homo sapiens). The following applies: at 10 µM.
The target in assay [14] is Epidermal growth factor receptor (Homo sapiens) (UniProt P00533). Conditions: at 1 µM.
Epidermal growth factor receptor (Homo sapiens), sequence (P00533 whole entry): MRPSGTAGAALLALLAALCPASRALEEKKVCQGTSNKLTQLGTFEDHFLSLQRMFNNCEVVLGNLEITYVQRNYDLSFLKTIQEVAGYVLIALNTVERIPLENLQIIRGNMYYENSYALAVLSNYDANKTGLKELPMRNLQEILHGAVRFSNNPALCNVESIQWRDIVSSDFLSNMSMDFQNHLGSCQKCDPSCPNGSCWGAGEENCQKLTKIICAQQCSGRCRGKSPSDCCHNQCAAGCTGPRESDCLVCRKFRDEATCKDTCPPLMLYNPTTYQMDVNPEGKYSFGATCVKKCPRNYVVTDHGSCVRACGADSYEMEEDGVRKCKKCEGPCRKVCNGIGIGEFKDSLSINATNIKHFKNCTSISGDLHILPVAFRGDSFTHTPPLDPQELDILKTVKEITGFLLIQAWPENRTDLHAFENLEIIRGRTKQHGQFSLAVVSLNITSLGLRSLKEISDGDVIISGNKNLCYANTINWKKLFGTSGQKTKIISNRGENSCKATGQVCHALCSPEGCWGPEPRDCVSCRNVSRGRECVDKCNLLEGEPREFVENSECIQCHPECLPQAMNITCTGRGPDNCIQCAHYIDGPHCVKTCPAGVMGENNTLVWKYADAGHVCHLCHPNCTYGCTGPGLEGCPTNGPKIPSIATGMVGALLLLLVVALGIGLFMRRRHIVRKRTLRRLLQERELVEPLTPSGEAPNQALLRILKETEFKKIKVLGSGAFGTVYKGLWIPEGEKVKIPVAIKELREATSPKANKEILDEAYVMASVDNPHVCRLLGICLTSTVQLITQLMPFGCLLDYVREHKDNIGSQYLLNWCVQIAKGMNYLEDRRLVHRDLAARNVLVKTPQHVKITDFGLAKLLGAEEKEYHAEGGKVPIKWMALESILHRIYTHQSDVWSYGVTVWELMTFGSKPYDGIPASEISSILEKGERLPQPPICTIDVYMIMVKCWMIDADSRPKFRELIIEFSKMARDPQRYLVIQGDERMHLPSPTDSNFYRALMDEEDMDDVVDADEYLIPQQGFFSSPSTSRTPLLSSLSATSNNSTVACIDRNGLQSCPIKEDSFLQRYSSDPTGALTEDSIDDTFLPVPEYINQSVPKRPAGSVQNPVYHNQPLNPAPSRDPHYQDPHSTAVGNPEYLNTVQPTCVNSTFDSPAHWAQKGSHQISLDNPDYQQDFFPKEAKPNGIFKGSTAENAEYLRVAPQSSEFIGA
The target is the same in assay [15]. The following applies: at 10 µM.
For assay [16], the target named is T6, Ephrin type-A receptor 1 (Homo sapiens) (UniProt P21709).
T6 sequence (whole entry): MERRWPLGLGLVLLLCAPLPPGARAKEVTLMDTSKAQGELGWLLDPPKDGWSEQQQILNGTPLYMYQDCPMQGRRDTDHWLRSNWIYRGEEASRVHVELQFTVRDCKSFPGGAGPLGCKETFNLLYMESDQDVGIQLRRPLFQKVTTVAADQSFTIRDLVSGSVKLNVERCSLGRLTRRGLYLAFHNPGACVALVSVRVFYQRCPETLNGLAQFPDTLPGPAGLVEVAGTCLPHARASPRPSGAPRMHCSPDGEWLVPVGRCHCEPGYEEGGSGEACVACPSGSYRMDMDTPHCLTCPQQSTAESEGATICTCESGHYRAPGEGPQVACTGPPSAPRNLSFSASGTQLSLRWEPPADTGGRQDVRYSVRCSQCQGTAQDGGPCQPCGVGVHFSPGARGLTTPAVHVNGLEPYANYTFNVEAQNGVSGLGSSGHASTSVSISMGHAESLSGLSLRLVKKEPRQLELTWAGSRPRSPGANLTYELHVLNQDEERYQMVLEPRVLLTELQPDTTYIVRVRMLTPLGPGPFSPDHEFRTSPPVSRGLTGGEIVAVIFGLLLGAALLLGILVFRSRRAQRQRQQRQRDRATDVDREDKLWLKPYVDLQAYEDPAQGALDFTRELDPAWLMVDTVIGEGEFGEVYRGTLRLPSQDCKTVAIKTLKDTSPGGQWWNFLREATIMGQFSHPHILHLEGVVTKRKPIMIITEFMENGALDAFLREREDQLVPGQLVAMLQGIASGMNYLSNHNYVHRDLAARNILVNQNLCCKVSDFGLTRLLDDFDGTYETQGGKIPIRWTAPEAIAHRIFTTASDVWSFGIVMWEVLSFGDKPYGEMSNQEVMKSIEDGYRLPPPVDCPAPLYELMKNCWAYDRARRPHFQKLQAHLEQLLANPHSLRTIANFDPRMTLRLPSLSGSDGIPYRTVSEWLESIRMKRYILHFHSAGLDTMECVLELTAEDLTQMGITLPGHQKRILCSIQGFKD
Conditions: at 1 µM.

Assay [17] has as its target T6, Ephrin type-A receptor 1 (Homo sapiens). Conditions: at 10 µM.
Assay [18] deals with Ephrin type-A receptor 2 (Homo sapiens) (UniProt P29317). The following applies: at 1 µM.
Ephrin type-A receptor 2 (Homo sapiens), sequence (P29317 whole entry): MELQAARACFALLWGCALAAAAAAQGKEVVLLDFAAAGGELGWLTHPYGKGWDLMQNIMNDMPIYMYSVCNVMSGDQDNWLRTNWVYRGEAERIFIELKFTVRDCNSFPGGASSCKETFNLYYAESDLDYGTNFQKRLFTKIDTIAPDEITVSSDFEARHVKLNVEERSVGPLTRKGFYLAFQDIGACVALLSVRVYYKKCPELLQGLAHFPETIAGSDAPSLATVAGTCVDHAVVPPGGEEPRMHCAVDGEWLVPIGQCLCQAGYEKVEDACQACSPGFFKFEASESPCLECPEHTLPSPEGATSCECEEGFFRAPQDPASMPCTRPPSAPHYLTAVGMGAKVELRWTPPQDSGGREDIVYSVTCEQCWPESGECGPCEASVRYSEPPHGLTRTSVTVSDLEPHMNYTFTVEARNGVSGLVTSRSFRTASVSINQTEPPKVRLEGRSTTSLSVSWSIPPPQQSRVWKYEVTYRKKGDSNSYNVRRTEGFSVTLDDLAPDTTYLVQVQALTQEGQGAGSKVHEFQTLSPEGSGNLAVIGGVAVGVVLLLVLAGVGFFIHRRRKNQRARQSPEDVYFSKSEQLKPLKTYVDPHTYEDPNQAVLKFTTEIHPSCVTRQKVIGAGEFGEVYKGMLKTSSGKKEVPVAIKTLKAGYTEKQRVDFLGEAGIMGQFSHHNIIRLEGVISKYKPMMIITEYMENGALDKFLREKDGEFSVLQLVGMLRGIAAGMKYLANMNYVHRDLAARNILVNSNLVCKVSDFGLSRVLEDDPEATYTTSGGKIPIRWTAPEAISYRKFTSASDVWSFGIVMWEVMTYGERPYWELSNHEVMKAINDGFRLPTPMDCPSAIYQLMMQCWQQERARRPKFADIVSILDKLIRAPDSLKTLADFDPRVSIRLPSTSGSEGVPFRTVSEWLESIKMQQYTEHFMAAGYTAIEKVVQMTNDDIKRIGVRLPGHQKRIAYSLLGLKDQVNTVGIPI
For assay [19] the target is unchanged. Conditions: at 10 µM.
Assay [20] deals with T7, Ephrin type-A receptor 3 (Homo sapiens) (UniProt P29320).
T7 sequence (whole entry): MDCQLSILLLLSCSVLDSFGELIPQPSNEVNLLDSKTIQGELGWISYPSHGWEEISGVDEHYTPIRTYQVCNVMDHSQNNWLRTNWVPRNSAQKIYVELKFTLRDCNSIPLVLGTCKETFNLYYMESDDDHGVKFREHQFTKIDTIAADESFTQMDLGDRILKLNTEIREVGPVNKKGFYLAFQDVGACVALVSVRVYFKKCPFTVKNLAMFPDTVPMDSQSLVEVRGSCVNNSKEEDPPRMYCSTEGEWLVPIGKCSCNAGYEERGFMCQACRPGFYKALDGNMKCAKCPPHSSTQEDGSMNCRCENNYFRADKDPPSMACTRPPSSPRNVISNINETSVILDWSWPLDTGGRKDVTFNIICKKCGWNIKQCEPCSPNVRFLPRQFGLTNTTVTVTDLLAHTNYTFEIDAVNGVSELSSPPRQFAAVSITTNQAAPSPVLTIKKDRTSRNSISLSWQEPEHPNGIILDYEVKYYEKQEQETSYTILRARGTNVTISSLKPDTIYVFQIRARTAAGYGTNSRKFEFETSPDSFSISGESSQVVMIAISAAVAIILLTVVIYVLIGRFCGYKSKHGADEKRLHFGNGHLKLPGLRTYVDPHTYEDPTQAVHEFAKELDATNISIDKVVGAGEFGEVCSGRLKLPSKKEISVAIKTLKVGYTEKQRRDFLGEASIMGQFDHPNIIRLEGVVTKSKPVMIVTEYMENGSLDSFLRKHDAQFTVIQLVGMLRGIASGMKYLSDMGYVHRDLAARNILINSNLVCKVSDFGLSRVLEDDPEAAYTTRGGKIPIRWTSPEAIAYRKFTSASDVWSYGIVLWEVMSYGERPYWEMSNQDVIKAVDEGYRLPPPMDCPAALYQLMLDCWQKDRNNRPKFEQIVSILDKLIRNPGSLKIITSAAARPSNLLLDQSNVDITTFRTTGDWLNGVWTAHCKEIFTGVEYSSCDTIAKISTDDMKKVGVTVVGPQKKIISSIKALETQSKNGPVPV
The following applies: at 1 µM.

Here are results for 1 compound from ChEMBL document CHEMBL2218924, “A broad activity screen in support of a chemogenomic map for kinase signalling research and drug discovery” (Biochem J, 2013).

Death-associated protein kinase 2 (Homo sapiens), sequence (Q9UIK4 whole entry, looked up): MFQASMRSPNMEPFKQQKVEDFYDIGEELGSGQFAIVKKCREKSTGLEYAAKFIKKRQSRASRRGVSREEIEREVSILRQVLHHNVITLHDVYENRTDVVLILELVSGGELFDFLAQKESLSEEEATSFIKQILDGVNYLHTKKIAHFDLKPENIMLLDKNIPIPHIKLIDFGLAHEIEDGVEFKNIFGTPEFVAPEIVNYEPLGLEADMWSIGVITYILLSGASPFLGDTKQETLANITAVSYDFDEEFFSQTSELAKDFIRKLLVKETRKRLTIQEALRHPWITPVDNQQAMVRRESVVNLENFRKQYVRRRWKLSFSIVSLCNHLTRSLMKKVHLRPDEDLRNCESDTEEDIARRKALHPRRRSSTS
Death-associated protein kinase 1 (Homo sapiens), sequence (P53355 whole entry, looked up): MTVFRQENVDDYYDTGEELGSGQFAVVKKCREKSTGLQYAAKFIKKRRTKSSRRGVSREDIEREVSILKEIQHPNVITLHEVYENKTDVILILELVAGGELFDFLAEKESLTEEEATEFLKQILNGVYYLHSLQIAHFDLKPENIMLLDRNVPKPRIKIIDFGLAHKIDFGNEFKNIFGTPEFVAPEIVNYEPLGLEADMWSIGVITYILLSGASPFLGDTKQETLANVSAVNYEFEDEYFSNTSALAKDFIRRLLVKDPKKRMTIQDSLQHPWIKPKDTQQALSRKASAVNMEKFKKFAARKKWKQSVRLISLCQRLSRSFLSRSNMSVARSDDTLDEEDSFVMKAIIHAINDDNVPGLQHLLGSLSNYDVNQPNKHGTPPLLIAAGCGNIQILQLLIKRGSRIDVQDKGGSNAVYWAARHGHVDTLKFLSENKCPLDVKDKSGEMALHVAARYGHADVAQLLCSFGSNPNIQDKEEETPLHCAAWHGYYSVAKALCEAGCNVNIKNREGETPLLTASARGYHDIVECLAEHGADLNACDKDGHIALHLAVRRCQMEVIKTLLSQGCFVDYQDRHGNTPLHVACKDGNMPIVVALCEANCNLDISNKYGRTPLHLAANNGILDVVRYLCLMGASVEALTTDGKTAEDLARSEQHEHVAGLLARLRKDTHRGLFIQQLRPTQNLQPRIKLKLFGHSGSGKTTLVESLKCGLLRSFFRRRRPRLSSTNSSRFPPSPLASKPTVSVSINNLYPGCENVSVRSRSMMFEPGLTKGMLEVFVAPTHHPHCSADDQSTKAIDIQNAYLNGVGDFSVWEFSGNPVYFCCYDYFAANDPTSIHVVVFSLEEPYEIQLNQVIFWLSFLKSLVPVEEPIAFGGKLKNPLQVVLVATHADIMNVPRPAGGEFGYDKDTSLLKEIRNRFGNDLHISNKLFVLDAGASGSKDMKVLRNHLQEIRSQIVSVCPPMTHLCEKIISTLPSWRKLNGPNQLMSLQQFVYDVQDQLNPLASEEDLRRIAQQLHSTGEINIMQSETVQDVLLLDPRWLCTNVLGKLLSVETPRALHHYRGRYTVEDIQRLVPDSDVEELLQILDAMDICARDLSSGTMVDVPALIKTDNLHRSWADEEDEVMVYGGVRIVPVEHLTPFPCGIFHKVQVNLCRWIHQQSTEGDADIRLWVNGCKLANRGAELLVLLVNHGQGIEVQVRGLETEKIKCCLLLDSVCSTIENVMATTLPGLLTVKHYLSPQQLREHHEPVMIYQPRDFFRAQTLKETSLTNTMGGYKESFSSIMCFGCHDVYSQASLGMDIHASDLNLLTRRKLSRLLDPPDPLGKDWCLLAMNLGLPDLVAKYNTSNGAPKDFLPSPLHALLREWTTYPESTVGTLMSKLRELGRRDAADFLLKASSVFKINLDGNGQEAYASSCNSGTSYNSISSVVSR

In the case of `CC(C)n1cnc2c(NCc3ccccc3)nc(NCCCO)nc21`, the residual activity (usually the signal under treatment as a percentage of the control signal) in assay [1] is 82%; in [2], 101%; in assay [3], 92%; in assay [4] it was 100%; in assay [5], 102%; in [6], 87%. The residual activity turned out to be 91% in assay [7]; 94% in [8]; 87% in assay [9]; 107% in assay [10]; 134% in assay [11]; 99% in assay [12]. Also, the residual activity in assay [13] is 89%; in assay [14] it was -1%; in [15], -2%; in [16], 99%; in assay [17], 91%; in [18] it was 102%. Also, the residual activity in [19] was 112%; in [20], 101%.
